# From PubChem BioAssay
# This is a sample that favours compounds with a hit; in the whole collection about 2.5% have one here.
# ULK1 primary = human ULK1 kinase inhibition, primary screen; O75385; AlphaScreen Atg13 phosphorylation by ULK1, luminescence; inhibition, % at 5.96 µM; 1.9% of 30,000 active; AID 1259251; in the data active = inhibition above about 43%;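 also: 0% = median of compound wells and 100% = no enzyme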
# Target sequence (O75385 whole entry, looked up): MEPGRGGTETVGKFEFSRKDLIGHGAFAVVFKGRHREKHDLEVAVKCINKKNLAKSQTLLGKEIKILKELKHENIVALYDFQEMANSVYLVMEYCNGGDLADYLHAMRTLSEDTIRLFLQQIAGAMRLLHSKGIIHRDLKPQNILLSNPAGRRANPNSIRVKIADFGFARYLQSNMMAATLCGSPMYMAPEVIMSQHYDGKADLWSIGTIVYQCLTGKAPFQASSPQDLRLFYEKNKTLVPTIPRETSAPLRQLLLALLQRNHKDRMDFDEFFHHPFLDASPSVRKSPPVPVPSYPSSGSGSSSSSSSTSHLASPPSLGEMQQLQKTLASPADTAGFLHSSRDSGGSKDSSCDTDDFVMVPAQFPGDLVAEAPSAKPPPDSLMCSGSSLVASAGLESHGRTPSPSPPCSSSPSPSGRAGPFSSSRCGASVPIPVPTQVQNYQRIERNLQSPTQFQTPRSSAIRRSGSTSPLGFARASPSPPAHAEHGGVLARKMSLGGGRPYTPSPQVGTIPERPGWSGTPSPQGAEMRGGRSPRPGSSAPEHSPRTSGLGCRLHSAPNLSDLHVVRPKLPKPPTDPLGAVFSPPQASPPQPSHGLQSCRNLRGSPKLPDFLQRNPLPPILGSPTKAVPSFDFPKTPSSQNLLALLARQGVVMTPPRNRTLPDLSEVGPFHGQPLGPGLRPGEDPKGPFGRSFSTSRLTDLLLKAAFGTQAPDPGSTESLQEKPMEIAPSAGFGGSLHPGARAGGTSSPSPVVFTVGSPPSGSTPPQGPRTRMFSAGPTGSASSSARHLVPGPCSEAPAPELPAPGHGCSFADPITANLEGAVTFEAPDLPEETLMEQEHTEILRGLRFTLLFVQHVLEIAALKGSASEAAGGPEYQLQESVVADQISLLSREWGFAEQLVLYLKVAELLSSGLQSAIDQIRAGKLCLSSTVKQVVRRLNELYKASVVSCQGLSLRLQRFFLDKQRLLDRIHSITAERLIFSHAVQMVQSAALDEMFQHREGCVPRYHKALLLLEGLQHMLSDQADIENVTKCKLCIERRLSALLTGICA
# ASK1 primary = inhibitors of human ASK1 kinase; Q99683; AlphaScreen MKK6 phosphorylation by ASK1, luminescence; inhibition, % at 7.44 µM; 0.99% of 22,000 active; in the data active = inhibition above about 35%;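 also: 0% = median of compound wells and 100% = no enzyme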
# AlphaScreen intf = AlphaScreen optical interference dose response, ASK1 counter-screen; AID 1159604; IC50, µM; AlphaScreen TruHits beads, signal interference counterscreen; shares compounds with ASK1 primary; 20% of 220 active;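 active = IC50 of 10 µM or lower in the counterscreen; inactive = IC50 above 10 µM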;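 also: loss of AlphaScreen light from TruHits beads alone with no ASK1 enzyme present; potency of signal reduction so a low IC50 flags an assay artifact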
# * hit, by the source's call; i = inactive; / = no result given; ! = not confirmed by another sample.
SMILES,ULK1 primary,ASK1 primary,AlphaScreen intf
COc1cc(Nc2nc(-c3ccc(C(N)=O)cc3)nc3c2ncn3C2CCCCC2)cc(OC)c1OC,19.7,40.4*,>20
NS(=O)(=O)c1ccc(Nc2nccc(-c3ccc(Nc4ccccc4)cc3)n2)cc1,-3.9,-59.5,/
COc1ccc(-c2nc(NCCOc3ccccc3)c3ncn(CCN4CCCC4=O)c3n2)cc1,-47.0,8.1,/
COc1cc2nc(Cl)nc(NCc3nc4ccccc4[nH]3)c2cc1OC,9.5,-0.2,/
Nc1cc(C2=C3C=CN=C3C(=O)NCC2)c(O)[nH]1,71.3*,38.3*,>19.2
COc1ccc(CCNc2nc(Nc3cnccn3)nc3c2ncn3CCN2CCCC2=O)cc1,5.6,-3.1,/
O=C(N/N=C\C=C\c1ccc(Br)cc1)c1ccc2c(c1)OCO2,14.6,/,/
Cc1ncn(-c2ccc(Nc3ncc4cccc(-c5cnoc5)c4n3)cc2)n1,5.8,13.0,/
COc1ccc(CCNc2nc(Nc3ccccn3)nc3c2ncn3-c2ccccc2)cc1,1.5,19.8,/
FC(F)(F)c1ccc(Cn2cnc3c(Nc4ccc5c(c4)OCO5)nc(Nc4cnccn4)nc32)cc1,-3.9,24.7,/
CN(C)c1cccc(Nc2nc(Nc3ccc4c(c3)OCO4)c3ncn(Cc4ccc(C(F)(F)F)cc4)c3n2)c1,32.0,49.8*,>18.1
NC(CO)C(=O)O (stereo not given),1.8,/,/
COc1cc(Nc2nc(N3CCOCC3)nc3c2ncn3C(C)C)cc(OC)c1OC,17.6,14.1,/
O=C(NCCN1CCOCC1)c1cccc(-c2ccccc2)c1,17.6,3.7,/
COc1ccc(CCNc2ncnc3nc(NCCN4CCOCC4)[nH]c23)cc1,5.8,-4.1,/
CN(Cc1cccc(C(=O)NCCOCCNS(=O)(=O)c2cccc3c(N(C)C)cccc23)c1)C(=O)Nc1ccc(-c2cn[nH]c2)cc1,11.6,-5.8,/
Clc1nc(Nc2ccc3c(c2)OCO3)c2ncn(-c3ccccc3)c2n1,-6.0,21.2,/
FC(F)(F)c1ccc(Cn2cnc3c(Nc4ccc5c(c4)OCO5)nc(N4CCN(c5ccccn5)CC4)nc32)cc1,12.4,50.7*,>20
Nc1cccc(-c2cc(C(=O)NCCN3CCOCC3)ccn2)c1,-18.2,-8.8,/
CCN1C(=O)C(C)(C)COc2cc(NC(=O)c3cc(Cl)ccc3Cl)ccc21,-0.3,/,/
COc1ccc(NC(=O)CNC(=O)C2OC3OC(C)(C)OC3C3OC(C)(C)OC23)cc1 (stereo not given),-0.5,/,/
CC(=O)c1cccc(-c2cccc(C(N)=O)n2)c1,-1.3,1.6,/
O=C(NC1CC1)c1cccc(Nc2cnccn2)c1,-4.4,-1.9,/
c1ccc(OCCNc2nc(N3CCN(Cc4ccc5c(c4)OCO5)CC3)nc3c2ncn3C2CCCCC2)cc1,15.8,38.7*,>20.1
CCCNc1ccnc(Nc2cccc(N(C)C)c2)n1,13.0,22.4,/
SMILES,ULK1 primary,ASK1 primary,AlphaScreen intf
COc1ccc(CCNC(=O)c2ccc3c(c2)CC(c2nc4ccc(-c5ccnc(N)n5)cc4[nH]2)CO3)cc1 (stereo not given),-110.0,-39.8,/
COc1ccc(-c2ccc(Nc3nccc(-c4ccc(S(C)(=O)=O)cc4)n3)nc2)cc1,3.1,-9.1,/
CC(=O)c1cccc(-c2cc(Nc3ccc(N4CCOCC4)cc3)nc(N)n2)c1,7.7,7.6,/
Cc1cnc(-c2cccc(N)c2)nc1Nc1ccc(N2CCOCC2)cc1,-9.8,51.4*,>17.8
COc1ccc(CCNc2ccnc(Nc3cccc(N(C)C)c3)n2)cc1,7.2,38.0*,i
COc1ccc(CCNC(=O)c2ccnc(Nc3ccc4ncccc4c3)c2)cc1,-12.4,-0.2,/
Cc1nn(C)c(C)c1-c1cccc(C(=O)NC2CC2)n1,-0.5,8.2,/
CCN(CC)c1nc(Nc2ccc(N3CCOCC3)cc2)nc(Nc2ccc(-n3ccnc3)cc2)n1,-24.2,40.8*,6.03*
CC(C)n1cnc2c(NCc3cccc(C(F)(F)F)c3)nc(N3CCN(Cc4ccc5c(c4)OCO5)CC3)nc21,-15.9,37.0*,>20
Cc1cc(NCc2cccc(C(F)(F)F)c2)nc(Nc2cccc(N(C)C)c2)n1,-6.1,40.1*,i
O=C(N/N=C\c1ccc(-c2ccc([N+](=O)[O-])cc2)o1)c1cnccn1,-3.0,/,/
NC(=O)c1ccc(-c2nc(NCc3cccc(C(F)(F)F)c3)c3ncn(Cc4ccc(C(F)(F)F)cc4)c3n2)cc1,-6.1,40.5*,>17.3
Cn1ccc2cc(-c3cc(Nc4ccc(N5CCOCC5)cc4)nc(N)n3)ccc21,26.2,46.3*,>20
CC(C)N(CCNC(=O)c1csc(-c2ccccc2)n1)C(C)C,1.1,-7.0,/
FC(F)(F)c1ccc(Cn2cnc3c(Nc4ccc5c(c4)OCO5)nc(Nc4ccc(N5CCOCC5)cc4)nc32)cc1,3.1,62.1*,i
COc1ccc(C(C)(C)C)cc1S(=O)(=O)N1CCN(c2nc(C)cc(N3CCCC3)n2)CC1,-2.1,/,/
CC(=O)Nc1ccc(Nc2nc(Nc3ccccc3)nc3c2ncn3CCN2CCCC2=O)cc1,-4.7,-0.9,/
COc1ccc(CCNC(=O)c2ccnc(Nc3cccc(N(C)C)c3)c2)cc1,-0.5,40.7*,>20
NC(=O)c1ccccc1Nc1cc(Oc2ccccc2F)ncc1C(F)(F)F,-8.3,0.8,/
Cc1nc(C)n(-c2ccc(Nc3nccc(-c4cccc(-n5cncn5)c4)n3)cc2)n1,12.0,48.1*,>19.2
CCS(=O)(=O)c1ccc(-c2ccnc(Nc3ccc(S(N)(=O)=O)cc3)n2)cc1,14.8,-24.0,/
COCCNc1cc(-c2ccncc2)nc(-c2ccncc2)n1,17.6,/,/
Cc1cc(Nc2ccc(N3CCOCC3)cc2)nc(Nc2cccc(N(C)C)c2)n1,-4.6,41.2*,>19.9
Cn1cc(-c2ccc3cnc(Nc4ccc(-c5ccc(N6CCOCC6)nc5)cc4)nc3c2Cl)cn1,42.7*,37.7*,>19.2
N#Cc1cc(-c2ccnc(Nc3ccc(-c4ccccn4)cc3)n2)cc(N2CCOCC2)c1,4.0,20.7,/
SMILES,ULK1 primary,ASK1 primary,AlphaScreen intf
CN(C)c1cccc(Nc2ccc(-n3cc(CC(=O)Nc4ccc(N5CCOCC5)cc4)c4ccccc43)nn2)c1,15.2,43.7*,>20.1
COc1cc(Nc2nc(NCCN3CCOCC3)nc3c2ncn3CCN2CCCC2=O)cc(OC)c1OC,-8.0,-8.0,/
O=C1CCCN1CCCNc1nc(Nc2ccc3ncccc3c2)nc2c1ncn2-c1ccccc1,-12.8,2.6,/
Cc1cnc(-c2ccc(N3CCOCC3)nc2)nc1Nc1ccc(Oc2ccccc2)cc1,-7.5,1.7,/
COc1ccc(-c2nc(NC3CCN(Cc4ccccc4)CC3)c3ncn(C4CCCCC4)c3n2)cc1,-42.4,17.1,/
c1ccc(-c2ccc3cnc(Nc4ccc(-n5cnc(N6CCOCC6)n5)cc4)nc3c2)cc1,13.0,-11.4,/
COc1ccc(CCNc2nc(Nc3cccc(N(C)C)c3)nc3c2ncn3C(C)C)cc1,8.9,37.1*,>20
COc1cc(N2CCOCC2)ccc1Nc1cc(Nc2ccccc2S(=O)(=O)NC(C)C)c(C(F)(F)F)cn1,28.8,9.8,/
CCCNc1cc(-c2ccc(OC)cc2)nc(N)n1,-0.2,-3.6,/
COc1cc(Nc2nc(Nc3ccc(N4CCOCC4)cc3)c3ncn(Cc4ccc(C(F)(F)F)cc4)c3n2)cc(OC)c1OC,4.3,36.8*,>17.8
FC(F)(F)c1ccc(Cn2cnc3c(Nc4ccc5c(c4)OCO5)nc(Nc4ccccc4)nc32)cc1,-3.7,40.8*,>22
COc1cc(Nc2nc(-c3cccc(C(C)=O)c3)ncc2C)cc(OC)c1OC,24.5,7.0,/
NC(=O)c1cccnc1,-13.3,/,/
